The values that follow come from PubChem BioAssay (NCI).

Molecules are shown by their SMILES. About 83,000 compounds went through this panel and 20% of them were active in at least one assay; those are over-represented in the sample as a whole.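 Results are percent growth after 48 hours of single-concentration exposure. 100 means growth as in untreated cells, lower positive values show inhibition; negative values down to -100 show cell death.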 Values without a mark were called inactive. Activity calls are given as the source filed them. How the source made its calls: active means growth percent below 10; inactive means the rest.

For this assay, the system named is RPMI-8226 leukemia. In words: NCI-60 one-dose screen, 48 h (100 = growth as untreated, 0 = no growth, -100 = all killed). The following applies: 10 µM unless noted.
Regarding `COc1cc(NC(C)CN(CC(C)C)C(C)C)c2ncccc2c1` (centres undefined), the growth was 102%.

Take `Nc1c2c(nc3ccc(Cl)cc13)CC(c1ccccc1)CC2=O` (centres undefined): the growth was 25.8%. With `COC(=O)[C@]12CC[C@@H](C)[C@H](C)[C@@H]1C1=CC[C@@H]3[C@@]4(C)C[C@@H](O)[C@H](O)[C@@](C)(CO)C4=CC[C@@]3(C)[C@]1(C)CC2` the figure was -15.2% (active).

Regarding `CCC1C(=O)COC1=O` (centres undefined), the growth is 83.9%.

For the molecule `C=C(C)[C@@H]1CC[C@]2(C)[C@H](CC=C3[C@@H]4CC(C)(C)CC[C@]4(C(=O)OC)CC[C@]32C)[C@@]1(C)CC/C(N)=N/O`, the growth was 34.9%.

Regarding `O=C(/C=C/c1cccc2ccccc12)Nc1ncc(Cc2ccccc2)s1`, the growth is 8.58% (active). With `N#Cc1c(-c2ccc(O)cc2)c2c(N)nn(-c3ccccc3)c2[nH]c1=O` the figure was 101%; with `COc1ccc(-c2c(-c3nc4ccc(N5CCOCC5)cc4[nH]3)[nH]c(C)c2C(C)=O)cc1`, 3.61% (active); with `c1ccc(-c2nc(Nc3ccc(-c4nc5ccccc5[nH]4)cc3)nc(N3CCOCC3)n2)cc1`, -22.6% (active). For `Cc1cc2nc3c4cc(Cl)ccc4n(CCN(C)C)c3nc2cc1C` the value was -11.5% (active). For `Cc1cc(N2CCOCC2)nc(N(CCCNc2ccnc3cc(Cl)ccc23)Cc2ccco2)n1` the value was 19.4%; for `Cc1cc(N(CCNc2ccnc3cc(Cl)ccc23)Cc2ccco2)nc(Cl)n1`, -29.5% (active); for `COc1ccc(/C=C/C(=O)NCCO)cc1`, 105%.

As for `O=C1NC(c2ccc(Cl)c(Cl)c2)=C/C1=C\c1ccccc1`, the growth is 48.3%.
